Only some compounds are listed: those with a hit (about 4% of all), similar ones and a draw of the others.
TROY NFkB inh: TROY signaling inhibition; Q293 LMP1-TROYcd NF-kB luciferase reporter, 4 h; inhibition, % at 10 µM; 360,000 compounds, 0.98% hits; AID 1347056;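 active means compounds whose plate-normalised and pattern-corrected inhibition of the luciferase reporter signal at the single screening dose is 50% or more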
Peg3 prom inh: Peg3 promoter activity inhibition. inhibition, % at 20 µM. 360,000 compounds, 1.7% hits. HeLa PEG-Prom luciferase reporter, luminescence, overnight;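 active means inhibition of at least 50% at 20 µM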
HIF-2a inh: HIF-2a inhibition; 786-0 RCC cells HIF-2a reporter, luciferase luminescence, overnight; inhibition, % at 18.8 µM; 360,000 compounds, 0.72% hits; AID 624352;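 active means inhibition of the luminescence signal of 40% or more relative to plate controls, in a single-dose primary screen at 18.75 µM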
TWEAK Fn14 block: TWEAK-Fn14 signaling inhibition. TWEAK-stimulated Fn14 reporter cells, luciferase luminescence, 8 h. inhibition, % at 10 µM. 360,000 compounds, 2% hits. AID 1159606; in the data active means inhibition above about 50%
MITF TRPM1 inh: reduces MITF-dependent TRPM1 promoter luciferase signal; 330,000 compounds, 0.83% hits; inhibition, % at 12.5 µM; AID 488899; SK-MEL-5 TRPM1 promoter luciferase, 24 h;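 active means mean inhibition across replicates of 60% or more, whatever share of single replicates reaches that level; inconclusive means some that reach 60%, reason not given; inactive means mean inhibition across replicates below 60%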
EBV LMP1 NFkB: Epstein-Barr LMP1 NF-kappaB reporter inhibition; 350,000 compounds, 0.69% hits; inhibition, % at 12.5 µM; LMP1-induced NF-kappaB luciferase reporter cells, luminescence; in the data active means inhibition above about 41%; inconclusive means no clear call, values can overlap the other calls;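 further: 0% = neutral control wells and 100% = reference inhibitor control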
* = called active by the depositor; ? = inconclusive; / = not tested or not shown.

SMILES | TROY NFkB inh | Peg3 prom inh | HIF-2a inh | TWEAK Fn14 block | MITF TRPM1 inh | EBV LMP1 NFkB
Oc1ccc(-c2n[nH]c(C(F)(F)F)c2-c2ccccc2)c(O)c1 | 31 | 12 | 12 | 56* | 8 | 7
CC(C)C(N)c1csc(NC(=O)Nc2cccc(Cl)c2)n1 (stereo not given) | -2 | 24 | -41 | 14 | / | /
COc1ccc(COc2ccccc2C(=O)NCc2ccccc2)cc1F | 47 | 19 | 6 | 69* | 33 | 22
COc1ccc(C(=O)n2cnc3ccccc32)cc1 | -5 | 11 | 15 | 78* | -12 | 9
CCC(=O)NNC(=O)CSc1nnc(-c2ccccc2)c(-c2ccccc2)n1 | 11 | 7 | 13 | -13 | 8 | 85*
Cc1cccc(Nc2nc(-c3sc(C)nc3C)cs2)c1 | -31 | -198 | -170 | 24 | -25 | -21
O=C(Nc1cc(Cl)ccc1-n1cncn1)c1ccc([N+](=O)[O-])s1 | 27 | 37 | 25 | 32 | 62* | -4
CC(NC(=O)/C=C/c1cnc2ccccc2n1)C12CC3CC(CC(C3)C1)C2 (stereo not given) | 75* | -6 | 3 | 77* | 12 | -7
COc1cc(-c2ccc3sc(-c4ccsc4)c(C#CCO)c3c2)cc(OC)c1OC | 42 | 56* | -4 | 60* | -4 | 23
Cc1ccc(C)c(NCCCCCCCC(=O)O)c1 | 5 | -2 | 14 | 6 | / | /
O=C(Nc1ccc2c(c1)OCCO2)C1CCN(S(=O)(=O)c2cccs2)CC1 | 29 | -4 | -21 | 35 | -17 | 7
Cc1c(C(=O)NN)nn(-c2ccc(Cl)cc2)c(=O)c1C#N | 55* | -22 | 6 | 65* | 46 | -3
C=CCNc1nc(-c2sc(NC(=O)C(C)(C)C)nc2C)c(-n2cc(-c3ccccc3)nn2)s1 | 16 | / | -8 | 58* | / | /
COc1ccc(CCn2c(N)c(C(=O)NCc3ccco3)c3nc4ccccc4nc32)cc1OC | 35 | 26 | -6 | 43 | 11 | -1
COc1cc(NC(=O)CCl)ccc(=O)c1 | -6 | 32 | -2 | 11 | / | -12
CC(C)(C)OC(=O)N1CCC(C(=O)Nc2ccc(C(=O)NCc3ccccc3)cc2)CC1 | 20 | 3 | 4 | 7 | 6 | 0
COc1cc2ncnc(NCc3ccccc3)c2cc1OC | 14 | 17 | 17 | -6 | 6 | 6
Cc1ccc([N+](=O)[O-])cc1N(CC(=O)Nc1ccc(S(=O)(=O)Nc2cccc(C(F)(F)F)c2)cc1)S(C)(=O)=O | 70* | 39 | 14 | 85* | 8 | -54
Fc1ccc(-c2nc(-c3cccs3)no2)cc1 | -63 | -296 | -230 | -14 | -55 | -36
COc1cc(/C=C/C(=O)O)ccc1O | -2 | 7 | 20 | -6 | / | -2
O=C1CC(c2ccc3c(c2)OCCO3)Oc2ccc([N+](=O)[O-])cc21 (stereo not given) | 85* | -26 | -64 | 98* | -12 | -26
COc1cccc(-c2noc(-c3ccc(Br)o3)n2)c1 | -74 | -326 | -297 | -6 | -72 | -46
O=C(COc1ccc(C(=O)c2ccc(F)cc2)cc1)Nc1cccc(S(=O)(=O)N2CCOCC2)c1 | 54* | -1 | -18 | 57* | 40 | 16
Cc1ccc(NC(=O)CN(C(=O)N2CCN(C)CC2)S(=O)(=O)c2ccc(C)cc2)cc1 | 55* | 8 | 13 | -6 | -6 | -4
COc1ccc(C(=O)Nc2nnc(Cc3ccc(OC)c(OC)c3)s2)c(OC)c1 | -15 | -118 | -195 | 82* | -23 | -6
SMILES | TROY NFkB inh | Peg3 prom inh | HIF-2a inh | TWEAK Fn14 block | MITF TRPM1 inh | EBV LMP1 NFkB
O=C1/C(=C/c2ccc([N+](=O)[O-])cc2)C=C(c2ccccc2)N1c1ccc(O)cc1 | 3 | 15 | -21 | 50 | 68* | 38
Cc1cc(C)c2nc(N(CCCN(C)C)C(=O)c3ccc4c(c3)OCCO4)sc2c1 | -37 | 98* | -43 | -29 | -17 | 5
c1ccc(-n2cnc3cc(NCc4ccccn4)ccc32)cc1 | 42 | -95 | -32 | 57* | -23 | 13
O=C(O)c1cccc2cccc(-c3c4ccc(=O)c(O)c-4oc4c(O)c(O)ccc34)c12 | -3 | 39 | 34 | 82* | 28 | -2
CC(=O)OCC(=O)Nc1ccc([N+](=O)[O-])cc1Cl | 17 | 3 | 10 | -2 | -2 | 0
CCCCN(C)C(=S)Nc1ccc2nc(N3CCN(CC)CC3)cc(C)c2c1 | 62* | -18 | -6 | 34 | -1 | -1
O=C(NC1CC2CCC(C1)N2Cc1nnnn1Cc1ccco1)NC12CC3CC(CC(C3)C1)C2 (stereo not given) | 1 | 8 | 21 | -3 | 9 | 8
CC12CCC3c4ccccc4CCC3(CO1)C2 (stereo not given) | -13 | -9 | -1 | -16 | / | -6
Cc1ccc(C)c(NC(=O)CSc2nc3nc(-c4cccs4)cc(C(F)(F)F)c3c(=O)[nH]2)c1 | 53* | 18 | -4 | 7 | 11 | -10
COc1cccc(CNc2nc3cc(-c4cccc(Cl)c4)sc3c(=O)n2C)c1OC | 10 | -9 | -91 | 50* | / | /
CCc1ccccc1NC(=O)c1ccc2c(O)c(S(=O)(=O)c3ccc(OC)cc3)c(=O)[nH]c2c1 | -24 | 18 | -2 | -1 | -4 | 6
Cc1ccc(S(=O)(=O)c2c(C)nn(C(C)(C)C)c2OC(=O)c2ccc(Br)o2)cc1 | 44 | 70* | -4 | 22 | -7 | 19
O=C(NC(=S)Nc1ccc2ncccc2c1)c1ccccc1 | 64* | -276 | -278 | -4 | -72 | -16
Cc1nc(C)c(C(=O)N/N=C/c2c[nH]c3ccccc23)s1 | -19 | -10 | -54 | 18 | 6 | -17
Cc1onc(-c2ccccc2Cl)c1C(=O)N1CCCCC1C (stereo not given) | -4 | 9 | -6 | 7 | 3 | 2
CCOc1cccc(-c2c(C(=O)N/N=C(\C)c3cccnc3)nnn2-c2nonc2N)c1 | -21 | -2 | 9 | -16 | -6 | 4
NS(=O)(=O)c1cccc(NC(=O)c2ccccc2NS(=O)(=O)c2ccc(F)cc2)c1 | -1 | 15 | 16 | -11 | -3 | 2
COc1ccc(Cl)cc1NC(=O)c1cccc([N+](=O)[O-])c1O | 56* | 26 | -55 | 16 | -5 | 7
CC(C)c1nc(NCc2ccccc2)c(C#N)c2c1CCCC2 | -8 | 8 | 1 | -13 | -12 | -25
CN1C(=O)NC(c2ccccc2)C2=C1CN(c1ccc3ccccc3c1)C2=O (stereo not given) | 53* | -6 | -26 | 34 | 3 | -10
COc1ccc(/C=C/C(=O)C(C)(C)C)cc1OC | -19 | 83* | -12 | 1 | 1 | 4
Nc1nccc(SCc2ccc(Cl)cc2Cl)n1 | 18 | 11 | -34 | 57* | 5 | 6
Cc1ccc(-n2nnc(-c3cccnc3)n2)cc1 | -47 | -280 | -291 | 2 | -96 | -14
